# Experimental data taken from PMC4336329 (PLoS ONE, 2015).
# The campaign covered roughly 310,000 compounds. About 14,000 (4.5%) showed an effect of 50% or more. Effects have a minus sign here. Only a selection was taken, and strong results are over-represented in it overall.
# Molecular target: human ether-à-go-go-related gene (hERG) potassium channel (human, UniProt Q12809)
# Assay: primary screen, population patch clamp on CHO cells stably expressing hERG; higher = less effect of the substance
# 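Note: peak tail current of the secondary pulse compared with the same well before compound.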
# human ether-à-go-go-related gene (hERG) potassium channel, sequence (Q12809 whole entry, looked up): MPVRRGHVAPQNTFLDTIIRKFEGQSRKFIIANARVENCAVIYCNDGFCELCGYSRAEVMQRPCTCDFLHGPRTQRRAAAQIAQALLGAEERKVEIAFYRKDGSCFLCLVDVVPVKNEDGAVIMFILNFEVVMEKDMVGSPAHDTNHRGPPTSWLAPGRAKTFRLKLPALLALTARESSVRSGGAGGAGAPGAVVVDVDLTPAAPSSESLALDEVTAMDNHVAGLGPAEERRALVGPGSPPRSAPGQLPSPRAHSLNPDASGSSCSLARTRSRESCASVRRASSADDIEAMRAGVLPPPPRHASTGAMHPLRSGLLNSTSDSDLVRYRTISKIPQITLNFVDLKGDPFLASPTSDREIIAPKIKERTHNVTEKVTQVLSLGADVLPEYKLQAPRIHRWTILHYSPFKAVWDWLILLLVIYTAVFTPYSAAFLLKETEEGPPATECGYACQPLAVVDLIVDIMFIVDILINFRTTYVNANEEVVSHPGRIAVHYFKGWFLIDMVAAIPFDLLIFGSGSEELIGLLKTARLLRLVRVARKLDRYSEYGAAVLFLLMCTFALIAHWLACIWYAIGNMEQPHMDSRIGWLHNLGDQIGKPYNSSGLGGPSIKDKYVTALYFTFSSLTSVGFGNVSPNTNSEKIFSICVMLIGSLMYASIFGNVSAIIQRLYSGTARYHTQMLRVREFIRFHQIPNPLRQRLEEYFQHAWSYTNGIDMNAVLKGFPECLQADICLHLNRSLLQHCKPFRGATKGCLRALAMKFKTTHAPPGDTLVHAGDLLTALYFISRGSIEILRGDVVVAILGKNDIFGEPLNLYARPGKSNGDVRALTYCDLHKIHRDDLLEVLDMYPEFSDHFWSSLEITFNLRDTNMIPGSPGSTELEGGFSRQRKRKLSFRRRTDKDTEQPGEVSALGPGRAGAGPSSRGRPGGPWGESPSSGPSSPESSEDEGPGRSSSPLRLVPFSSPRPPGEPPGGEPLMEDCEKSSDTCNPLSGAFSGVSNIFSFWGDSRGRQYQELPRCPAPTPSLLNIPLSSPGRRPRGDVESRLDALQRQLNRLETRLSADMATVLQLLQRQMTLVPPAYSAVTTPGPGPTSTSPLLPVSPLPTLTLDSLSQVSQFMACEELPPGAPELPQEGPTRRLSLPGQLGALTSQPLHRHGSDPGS
row,SMILES,"hERG current change (%, negative = inhibition) at 10uM"
1,C=CCc1cccc2cc(C(=O)OCC)c(=O)oc12,-42.3%
2,COc1cc(C(CCN2CCCCC2)c2c(OC)cc(OC)c3c(C)cc(=O)oc23)cc(OC)c1OC (centres unmarked),-99.6%
3,c1ccc(-n2c(-c3ccncc3)nnc2N2CCOCC2)cc1,16.9%
4,O=C(NCCN1CCOCC1)C1CCN(c2ncnc3c2sc2cccc(F)c23)CC1,-25.6%
5,O=C(c1c[nH]c2ccc(S(=O)(=O)N3CCOCC3)cc2c1=O)N1CCC2(CC1)OCCO2,23.7%
6,CC1CCN(C(=O)Cn2c(=O)n(Cc3ccc4c(c3)OCO4)c(=O)c3ccccc32)CC1,-18.5%
7,CN1CCC(NCCC(c2ccc(F)cc2)c2ccc(Cl)cc2)CC1 (centres unmarked),-71.5%
8,CCOc1ccc(/C=N\NC(=O)c2c(C)nc3cc(C)ccn23)cc1,-2.47%
9,COc1ccc(/C=C/C(=O)OCc2cccc([N+](=O)[O-])c2)cc1,-9.66%
10,Cn1cc(CN2CCCC(C(=O)c3cccs3)C2)c(-c2cccc(Cl)c2)n1 (centres unmarked),-39.2%
11,COC(=O)c1ccc(/C=C2/SC(=S)N(CCCC(=O)Nc3ccccn3)C2=O)cc1,15.4%
12,Cn1nc(-c2ccc(Cl)cc2)c2cc(C(=O)NC3CC3)sc21,-1.54%
13,CN(CC(=O)Nc1ccc(OC(F)(F)F)cc1)C1CCCCC1.Cl,-61.6%
14,COC(=O)c1cccc(NC(=O)Cn2nnc3ccccc32)c1,0.234%
15,O=C(COc1ccc(F)cc1)N(Cc1ccco1)C1CCS(=O)(=O)C1 (centres unmarked),-28.4%
16,Cc1c(OCC(=O)NCCN2CCOCC2)ccc2c1oc(=O)c1ccccc12,-59.6%
17,Cc1cc(=O)oc2cc(OCC(=O)NCc3ccco3)ccc12,-6.81%
18,COc1cccc(C(=O)Nc2ccc3nc(N4CCOCC4)cc(C)c3c2)c1,-55%
19,Cc1ccc(NC(=O)C2CCCN(C(=O)c3ccc(Cl)cc3)C2)cc1 (centres unmarked),-33.4%
20,Cc1cc(C)c(NC2=NS(=O)(=O)c3ccccc32)c(C)c1,-10.9%
21,O=C(Cc1cccs1)NCCn1ccc2ccccc21,-6.95%

row,SMILES,"hERG current change (%, negative = inhibition) at 10uM"
1,OCC1(Cc2ccccc2)CCN(Cc2cnc(-c3ccc(Cl)cc3)nc2)CC1,-47.1%
2,COC(=O)C1=C(C(=O)OC)[C@@H]2N(C)c3ccc(OC)cc3[C@@]23C[C@@H](C(=O)OC)N(C(=O)C2CCC2)C3=N1,-50%
3,COc1ccccc1NC(=O)CN(Cc1ccco1)C(=O)c1ccc(-n2nc(C)cc2C)cc1,-51.2%
4,COc1ccc(/C=C/C(=O)N2CCCc3ccccc32)cc1,-16.8%
5,O=C(NNC(=O)c1ccccc1-n1cccc1)c1ccccc1,-18.3%
6,C/C(N)=C(/C#N)C(=O)COC(=O)c1ccccc1O,-0.192%
7,COc1ccccc1-c1coc2c(CN3CCOCC3)c(O)ccc2c1=O,8.17%
8,COc1ccc(C(CNC(=O)C(C)(C)Oc2ccc(Cl)cc2)N2CCCC2)cc1 (centres unmarked),-50.1%
9,CCOc1ccc(C(=O)Nc2c(C(N)=O)oc3ccccc23)cc1,11.9%
10,Cc1cc2cc(CN(CCN(C)C)C(=S)NCc3ccco3)c(=O)[nH]c2cc1C,-43.8%
11,COc1cccc(CN2CCN(Cc3c(C)nn(C(C)C)c3C)CC2CCO)c1 (centres unmarked),-2.68%
12,COc1ccc(-c2csc(N3CCN(c4cc5c(cc4Cl)nc(-c4ccncc4)n5CCOCCO)CC3)n2)cc1,12.6%
13,C=CCNC(=O)/C(=C/c1cn(-c2ccccc2)nc1-c1cccc([N+](=O)[O-])c1)NC(=O)c1ccccc1,-3.58%
14,Cc1cccc(Nc2nc(N)nc(CN3CCN(Cc4ccc5c(c4)OCO5)CC3)n2)c1,-75.2%
15,O=C(Cn1ncc2c(=O)oc3ccccc3c21)NCCc1ccsc1,-54.2%
16,C=CCOc1cccc(C2NC(=O)c3ccccc3O2)c1 (centres unmarked),21.4%
17,COc1ccc(OCc2cc(C(=O)N3CCC(OC)CC3)no2)c2ccccc12,14.4%
18,CCOc1ccccc1N1CCN(C(=O)NCc2ccc(Cl)cc2)CC1,-14.6%
19,CS(=O)(=O)c1ccc(C(=O)NCCN2C(=O)S/C(=C\c3cccnc3)C2=O)cc1[N+](=O)[O-],1.32%
20,O=C(NCc1ccccc1F)C(=O)NCC1OCCCN1S(=O)(=O)c1cccs1 (centres unmarked),9.19%
21,Cc1cccnc1NC(=O)Nc1ccccc1,1.64%

row,SMILES,"hERG current change (%, negative = inhibition) at 10uM"
1,CN(C)c1ccc(/C=N/NC(=O)CCC(=O)NCc2ccccc2)cc1,11.3%
2,CCOCCCNC(=O)c1ccc2c(c1)N(CC)C(=O)c1ccccc1S2=O (centres unmarked),16.2%
3,O=C(CN1CCN(Cc2ccccc2)CC1)Nc1ccc(N2CCOCC2)cc1,-3.67%
4,CCN1C(=O)/C(=C/c2cnn(CC)c2C)SC1=S,5.73%
5,N#CCCn1cc(C(=O)Nc2ccc([N+](=O)[O-])cc2)c(-c2cccs2)n1,-59.7%
6,COc1cc(CN2CCC(n3nccc3NC(=O)C3CCOC3)CC2)ccc1F (centres unmarked),-6.78%
7,Cc1ccc(S(=O)(=O)N2CCCCC2)cc1NC(=O)COC(=O)C1CC2C=CC1C2 (centres unmarked),-62%
8,CC(=O)NNC(=O)CN1C(=O)CN=C(c2ccccc2)c2cc(Br)ccc21,13.1%
9,CC(=O)O.CN1CCCC(CN2c3ccccc3Sc3ccccc32)C1 (centres unmarked),-28.4%
10,CC(C)NC(=S)NNC(=O)C12CC3CC(CC(C3)C1)C2,-8.78%
11,CC(/C=N/NC(=O)Cc1cccn1C)=C\c1ccco1,-13.1%
12,Cc1ccc(-c2[nH]ncc2C(=O)c2ccc(Br)cc2)c(O)c1,-9.43%
13,CCC(=O)N1CCN(C(=O)c2ccccc2)CC1,1.82%
14,O=C(CN1C(=O)NC2(CCCCCC2)C1=O)N1CCN(S(=O)(=O)c2ccc(Cl)cc2)CC1,-23.9%
15,COn1c(=O)c(=O)n(OC)c2ccccc21,-3.45%
16,Cl.c1ccc2c(c1)CC(N1CCCCC1)c1ccccc1S2 (centres unmarked),9.15%
17,CN1CCc2c(sc(NC(=O)Cc3ccccc3)c2C#N)C1.Cl,-7.24%
18,CCOc1ccc(S(=O)(=O)Nc2ccc(C(=O)NCCCN3CCCC3=O)cc2)cc1,0.2%
19,CCC(=O)N1CCc2cc(Br)cc(S(=O)(=O)N3CCCCC3CC)c21 (centres unmarked),0.791%
20,O=C(COC(=O)CNC(=O)c1cccc([N+](=O)[O-])c1)Nc1cccc(S(=O)(=O)N2CCCCC2)c1,-30.8%
21,CC(=O)N1c2ccc(S(=O)(=O)N3CCCC(C(=O)NCc4ccccc4)C3)cc2CC1C (centres unmarked),13.7%

row,SMILES,"hERG current change (%, negative = inhibition) at 10uM"
1,Fc1ccc(-c2[nH]ncc2CN2CCN(c3ccc(F)cc3)CC2)cc1,-44.5%
2,COc1ccccc1OCC(=O)Nc1ccccc1C(=O)NC1CC1,-8.86%
3,CC(=O)N1CCC(N2CCN(c3ccccc3F)CC2)CC1,0.444%
4,COc1ccc(C(=O)COC(=O)Cc2c[nH]c3ccccc23)c(OC)c1,4.87%
5,COc1ccc(CN2CC[C@H]3C=CC[C@@H](C(=O)N4CCOCC4)[C@H]3C2=O)cc1OC,7.75%
6,CSc1ccccc1C(=O)C1CCCN(Cc2cnn(-c3ccccc3)c2)C1 (centres unmarked),-67.4%
7,CCn1cc(/C=C/C(=O)Nc2ccc(C)cc2Br)cn1,-30.7%
8,O=C(Cc1cccs1)N/N=C/C=C\c1ccccc1[N+](=O)[O-],13.3%
9,O=C(CCc1ccccc1)Nc1ccncc1,-56.8%
10,COc1ccc(C(C(=O)NC2CCCCC2)N(C(=O)c2snc(C(N)=O)c2N)c2ccc(OC)cc2OC)cc1 (centres unmarked),9.37%
11,Nn1c(SCc2ccccc2)nnc1C1CCCCC1,7.68%
12,COc1ccc(-c2nnc(SCC(=O)N(Cc3ccccc3)C(C)(C)C)o2)cc1OC,-22.9%
13,CCN1CCN(Cc2nc3ccc([N+](=O)[O-])cc3c(=O)n2-c2ccccc2F)CC1,17.9%
14,O=C(CSc1nnc(-c2ccco2)c(-c2ccco2)n1)Nc1ccccc1,-75.2%
15,O=C(NCS(=O)(=O)c1ccccc1)c1ccccc1,-0.415%
16,O=C(CN1CCCC1)Nc1ccc(OCc2ccccc2)cc1,-54.1%
17,O=C(Nc1nnc(C2=COCCO2)o1)c1cccc(F)c1,16.7%
18,Cc1cc(NC(=S)NC(=O)c2ccco2)c2ccccc2n1,-1.51%
19,OCCC1CN(Cc2cc3ccccc3o2)CCN1Cc1ccc(F)cc1 (centres unmarked),-11.8%
20,Cc1ccccc1NC(=O)Cc1nc(COC(=O)c2ccc(Cl)c(S(N)(=O)=O)c2)cs1,-60.9%
